Screening results as filed in PubChem BioAssay.
Rows were chosen to be rich in hits. Some 3.1% of all compounds tested hit in one or more screens of this group.
Mcl-1 Bim block: inhibitors of Bim-Mcl-1 interaction, human. Bead-based flow cytometry, Bim peptide-Mcl-1 binding. AID 1009. 190,000 tested, 0.1% active. inhibition, % at 10 µM. Q07820; in the data active = inhibition above about 40%;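 also: 0% = no compound tracer wells and 100% = peptide blocker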
Target sequence (Q07820 whole entry, looked up): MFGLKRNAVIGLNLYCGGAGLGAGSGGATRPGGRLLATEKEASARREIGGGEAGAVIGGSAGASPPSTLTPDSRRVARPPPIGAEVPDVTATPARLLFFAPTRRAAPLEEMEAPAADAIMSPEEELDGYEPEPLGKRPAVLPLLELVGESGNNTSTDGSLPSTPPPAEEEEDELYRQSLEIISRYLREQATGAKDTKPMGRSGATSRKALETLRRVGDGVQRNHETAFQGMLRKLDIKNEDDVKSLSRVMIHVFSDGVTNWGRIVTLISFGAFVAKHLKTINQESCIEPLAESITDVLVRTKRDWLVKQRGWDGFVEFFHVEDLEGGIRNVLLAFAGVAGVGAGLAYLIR
Mcl1 Bid PPI: Mcl-1/Bid interaction inhibition; 220,000 tested, 0.97% active; inhibition, % at 21.7 µM; TR-FRET Mcl-1/Bid-Dy647 peptide binding, 1536-well; Q07820;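 active = compounds that cut the binding signal by more than half at the single screening dose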;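 also: His-tagged Mcl-1 with europium anti-His antibody binding Bid BH3 peptide; 0% = Mcl-1 plus peptide wells and 100% = peptide-only wells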
14-3-3 Bad inh: disrupts binding of bovine 14-3-3 zeta to phospho-Bad peptide | TR-FRET 14-3-3zeta/Dy647-pBad peptide displacement, 1 h | inhibition, % at 21.7 µM | 220,000 tested, 0.71% active;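 active = inhibition above about 70%, limit read from the data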;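 also: 0% = full 14-3-3 plus peptide FRET controls and 100% = background without 14-3-3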
Target sequence (P63103 whole entry, looked up): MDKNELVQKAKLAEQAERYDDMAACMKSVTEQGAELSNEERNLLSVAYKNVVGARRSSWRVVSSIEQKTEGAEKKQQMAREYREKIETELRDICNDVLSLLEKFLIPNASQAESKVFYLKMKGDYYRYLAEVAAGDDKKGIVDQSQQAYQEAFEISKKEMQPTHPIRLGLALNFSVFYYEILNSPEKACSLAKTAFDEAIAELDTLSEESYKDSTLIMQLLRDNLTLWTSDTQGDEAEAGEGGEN
Mcl1 Noxa PPI: Mcl-1/Noxa interaction inhibition | TR-FRET Mcl-1/Noxa peptide binding, 2 h | inhibition, % at 21.7 µM | 220,000 tested, 1.5% active | AID 1022;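 active = compounds that cut the protein-peptide binding signal by more than 50% relative to plate controls in a single-dose test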;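 also: His-tagged Mcl-1 with rhodamine Noxa BH3 peptide and terbium anti-His antibody; 0% = Mcl-1 plus Noxa peptide wells and 100% = peptide-only wells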
NCF1 inh: p47phox (human) inhibition; P14598; p47phox/p22phox peptide binding, fluorescence polarization, 2 h; inhibition, % at 24.7 µM; 220,000 tested, 0.53% active;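 active = inhibition above about 30%, limit read from the data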;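 also: 0% = p47phox with labelled peptide and 100% = labelled peptide alone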
The depositor's hits bear a star; / = no result shown; + = active, no number.

SMILES	Mcl-1 Bim block	Mcl1 Bid PPI	14-3-3 Bad inh	Mcl1 Noxa PPI	NCF1 inh
O=C(/C=C/c1ccc(Cl)c([N+](=O)[O-])c1)Nc1ccc(NC(=O)c2ccco2)cc1	-9.0	39.6	13.0	46.8	-12.6
CCOc1ccc(NC(=O)COn2nnc3ccc(S(=O)(=O)N4CCOCC4)cc32)cc1	-1.0	-10.2	-2.2	70.7*	-4.0
O=C1C2C(C(=O)N1/N=C/c1cccc([N+](=O)[O-])c1)C1C=CC2C12CC2 (stereo not drawn)	-1.0	-2.9	-1.0	19.4	-6.6
O=C(c1ccc(F)cc1)C1CCN(S(=O)(=O)c2ccccc2)CC1	-4.0	-3.9	-4.0	-6.6	-4.4
CCN(CC)c1ccc(/C=C2/C(=O)c3ccc(C(=O)O)cc3C2=O)cc1	/	-91.6	-10.5	58.1*	-241.6
CCN(CC)C(=O)CC(c1cc(OC)c(OC)c(OC)c1)c1c(OC)cc(OC)c2c(-c3ccccc3)cc(=O)oc12 (stereo not drawn)	/	-92.8	61.5	96.1*	-6.4
COc1ccc(CCN=C(N)NS(=O)(=O)c2ccc(C)cc2)cc1OC	0.0	-0.1	-2.9	55.4*	0.6
CC(C)Cn1c(N)c(C(=O)COC(=O)c2ccccc2Cl)c(=O)n(C)c1=O	0.0	-8.6	0.4	61.3*	-0.2
O=C1/C(=C/c2cccnc2)SC(=S)N1CCc1ccccc1	/	-28.3	0.4	6.0	-4.0
COc1cc(/C=C/C(=O)OCC(=O)Nc2ccc([N+](=O)[O-])cc2)ccc1O	/	-23.9	-3.9	26.4	-2.3
O=C(Nc1cccc(S(=O)(=O)NC2=NCCCCC2)c1)c1cc(-c2ccncc2)nc2ccccc12	0.0	-6.9	2.6	54.5*	-7.4
O=c1c2c3c(sc2[nH]c(=S)n1Cc1ccco1)CCC3	/	-49.9	20.6	76.0*	-13.7
CCCCOC(=O)Nc1cccc(C(C)=O)c1	-1.0	-11.4	-1.3	0.1	-5.2
O=c1c(-c2ccccc2)c(O)cc(-c2ccncc2)n1-c1ccc(Cl)cc1	1.0	-32.2	-5.3	8.8	-11.6
COC(=O)c1cc2c(N)c(C(=O)c3ccccc3)sc2nc1C(OC)OC	/	-7.6	-0.4	-3.9	-14.6
COc1ccc(NC(=O)/C(=C\c2ccncc2)NC(=O)c2ccccc2)cc1	-1.0	-39.1	-5.3	19.4	-6.3
Cc1cc(-c2ccccc2)nc(N(C)NC(=O)c2c(F)cccc2F)c1S(C)(=O)=O	-8.0	-5.6	0.1	7.4	115.3*
CCNc1ccc(Br)cc(C(=O)/C=C/c2ccc(Cl)cc2Cl)c1=O	-1.0	29.3	61.0	95.6*	-9.9
O=C(NCCCNCCCNC(=O)c1ccccn1)c1ccccn1	-1.0	-30.9	14.9	-6.0	-4.1
O=C(Nc1ccc(F)cc1F)c1cc(=O)n(-c2ccccc2)c(=O)[nH]1	1.0	6.0	-1.8	7.1	-3.0
CCOc1ccc(NC(=O)CN(C)CC(=O)Nc2ccccc2SC)cc1OCC	-8.0	-23.9	15.6	-15.4	3.1
CS(=O)(=O)N1Cc2ccccc2CC1C(=O)O (stereo not drawn)	1.0	-36.5	6.7	4.0	-11.3
COc1ccccc1N1C(=O)C=C(Sc2nc(C)cc(C)n2)C1=O	/	-30.4	10.5	54.4*	18.0
CC(C)(C)NC(=O)CN(C(=O)CS(=O)CC(=O)Nc1ccc(F)cc1)c1ccc2c(c1)OCCO2 (stereo not drawn)	-1.0	1.2	-6.2	5.2	-2.7
O=C(Nc1cccc(Cl)c1N1CCCC1)c1cccc(-c2cc3ccccc3oc2=O)c1	0.0	-15.2	-4.8	-4.5	-39.7
SMILES	Mcl-1 Bim block	Mcl1 Bid PPI	14-3-3 Bad inh	Mcl1 Noxa PPI	NCF1 inh
COc1ccc(/C=C/C(=O)c2c(O)ccc3c(C)cc(=O)oc23)cc1	-4.0	15.5	-14.7	33.6	13.5
Nc1nc(NCc2ccco2)nc(Nc2ccccc2)c1[N+](=O)[O-]	/	-7.6	2.8	16.8	76.2*
CC(C)(C)C(=O)Nc1nc2cc3c(cc2s1)OCO3	/	-9.3	-13.0	-1.9	-8.0
C=CCn1c(N2CCN(c3ccc(OC)cc3)CC2)nc2c1c(=O)[nH]c(=O)n2C	1.0	-52.2	-8.3	-1.5	-2.6
CNc1ccc(Br)cc(C(=O)/C=C/c2cc(OC)ccc2OC)c1=O	13.0	8.5	21.8	86.8*	-6.6
Cc1nc2scc(-c3ccccc3)c2c(=O)n1N=C1C=CC(=O)C=C1	1.0	-7.9	-14.3	63.2*	12.3
O=C1Nc2ccc([N+](=O)[O-])cc2C1(O)N1CCCCCC1 (stereo not drawn)	-1.0	-12.8	24.0	6.8	-17.3
O=C(c1ccco1)N1C(=O)c2cccc3c(S(=O)(=O)N4CCCC4)ccc1c23	-10.0	78.2*	3.6	61.1*	0.9
O=C(CSc1nnc(-c2ccccc2Br)o1)N1CCc2ccccc2C1	1.0	-32.8	-2.5	5.4	-15.6
COc1ccc(-c2csc3ncn(-c4ccccc4)c(=O)c23)cc1OC	-5.0	-9.6	10.3	6.1	3.5
Cc1ccc(S(=O)(=O)N2CC3CCCC2C3)cc1 (stereo not drawn)	/	-6.5	-1.9	-17.5	3.1
Cc1ccc(NC(=O)O/N=C/c2c(C)nn(C(C)(C)C)c2C)cc1Cl	/	-0.9	-2.4	8.9	131.9*
O=c1c(C=NCCCO)c(-c2ccccc2)[nH]n1-c1nc2ccccc2s1	-1.0	61.5*	71.0*	33.2	-29.9
COc1ccc(CNC(=O)c2ccc(-c3ccccc3)cc2)cc1	1.0	1.3	8.9	3.9	-0.2
Cc1c(C(=O)OC(C)C)[nH]c2c1C(=O)CCC2	-2.0	-19.6	-14.5	-3.3	+
N#CC1=C(O)CCCn2c1nc1ccccc1c2=O	1.0	-24.9	61.7	29.8	-0.6
COc1ccc(C(=O)N[C@H](C(=O)OCC(=O)NC(=O)c2cccn2C)C(C)C)cc1	-1.0	-10.2	2.3	0.4	-5.6
COc1ccc(C2CC(c3c(-c4ccccc4)c4cc(Cl)ccc4[nH]c3=O)=NN2S(C)(=O)=O)cc1OC (stereo not drawn)	0.0	58.7*	27.0	-4.5	-51.4
CCOC(=O)c1sc(N2N=C(C)C(N=Nc3cccc(C)c3)C2=O)nc1C (stereo not drawn)	/	86.5*	97.4*	34.9	28.4
COc1ccc(C(=O)N2CCN(C3CCN(Cc4ccccc4)CC3)CC2)cc1OC	1.0	58.4*	58.4	23.3	2.4
Cc1cccc(S(=O)(=O)C(C#N)c2nc3ccccc3nc2N2CC(C)OC(C)C2)c1 (stereo not drawn)	0.0	-4.4	72.7*	10.8	-10.7
CC(/C=N/NC(=O)c1sc(N)nc1C)=C\c1ccccc1	-1.0	-0.3	-7.2	18.7	-3.7
O=C(OC(C(=O)NCc1ccco1)C(OC(=O)c1ccccc1)C(=O)NCc1ccco1)c1ccccc1 (stereo not drawn)	-3.0	-32.7	-14.1	-4.3	-5.0
Cc1ccc(Nc2nnc(SC3CCOC3=O)s2)c(C)c1 (stereo not drawn)	-3.0	-5.8	79.7*	-1.5	-1.7
C=CCOc1c2ccc(C(=O)NCc3ccc(OC)cc3)cc2nn1C	-2.0	-16.1	4.4	-3.0	5.2
COc1ccc(COC(=O)NNC(=O)c2ccccc2Cl)cc1	47.0*	-8.4	9.9	-24.7	14.1
Cc1ccc2c(c1)/C(=C/c1ccco1)C(=O)N2	-2.0	-35.7	-15.8	6.7	-12.0
CCOC(=O)N1CCN(Cc2ccccc2Cl)CC1	-1.0	-13.2	74.6*	0.5	-2.6
